Source: PubChem BioAssay (NCATS)
Records with an inconclusive call do not appear. Activity calls are given as the source filed them. Calls come from the whole dose curve; as a rule, active = well fitted curve in the direction sought with a large enough effect; inconclusive = small, poorly fitted or top-dose-only effect, or another doubt; inactive = no such curve, though single readings can be large; an effect the other way counts as inactive or inconclusive.

Columns and labels:
[1] = HPAF-II 24hr Apoptosis Induction qHTS against the NCATS CANVASS Library (AID 1347356)
In short: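 Caspase-Glo 3/7 luminescence, read after 15 min room-temperature development, measures apoptosis in HPAF-II cells treated 24 h at 37 degrees C with an 11-point concentration series; 500 cells/well; doxorubicin control.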

[2] = HEK293 18hr Apoptosis Induction qHTS against the NCATS CANVASS Library (AID 1347357); note: potency is the fitted concentration of half-maximal effect
In short: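 Caspase-Glo 3/7 luminescence (15 min, room temperature) measured apoptosis after an 18-hour, 37 degrees C exposure of HEK293 cells (500 cells/well) to compounds in 11 points.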

[3] = HPAF-II 12hr Apoptosis Induction qHTS against the NCATS CANVASS Library (AID 1347358)
In short: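 Caspase-3/7 activation by DEVD-substrate luminescence (Caspase-Glo 3/7, 15 min, room temperature) after a 12-hour compound exposure in 11 concentrations, of HPAF-II pancreatic cells seeded at 500/well in DMEM with 10% FBS.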

[4] = HPAF-II 18hr Apoptosis Induction qHTS against the NCATS CANVASS Library (AID 1347360)
In short: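 Caspase-3/7 activation was measured with luminescent Caspase-Glo 3/7 reagent (15 min, RT) in HPAF-II cancer cells (500 cells/well). Before detection, cells had been treated for 18 h at 37 C with compounds (11 points).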

[5] = HEK293 12hr Apoptosis Induction qHTS against the NCATS CANVASS Library (AID 1347361)
In short: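 HEK293 cells (500/well, DMEM + 10% FBS) were exposed to natural products across an 11-point series for 12 hours at 37 degrees C. Caspase-3/7 activity was then measured with DEVD luciferase luminescence after 15 min at room temperature.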

[6] = qHTS for ATAD5 Agonist screened against the NCATS CANVASS Library (AID 1347367);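 note: luciferase reporter driven by ATAD5 which rises upon DNA damage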
In short: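 Genotoxicity via ATAD5-luciferase luminescence after 16 h compound exposure (11-point series) at 37C in HEK293T-ATAD5 cells. CellTiter-Fluor viability read precedes the luminescence read; MMS serves as positive control.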

[7] = qHTS for ATAD5 Antagonist screened against the NCATS CANVASS Library (AID 1347370); note: nearly all actives have a fitted effect of over 65% in size; note: potency is the fitted concentration of half-maximal effect
In short: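 Compounds (11-point) co-dosed with 10 µM 5-FUrd for 16 h at 37 °C onto HEK293T-ATAD5 luciferase reporter cells. Viability measured by CellTiter-Fluor fluorescence, then ATAD5 reporter signal by luminescence.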

[8] = target: Nuclear receptor subfamily 1 group I member 3 (Homo sapiens) (UniProt Q14994); assay: qHTS for Constitutive Androstane Receptor (CAR) Agonist screened against the NCATS CANVASS Library (AID 1347373);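 note: every well also contained 1.5 µM PK11195 alongside the test compound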
In short: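 Agonist mode with 1.5uM PK11195 present: compounds for 24hr on HepG2-hCAR-CYP2B6 cells. CellTiter-Fluor fluorescence (ex 405, em 540 nm) gives viability; ONE-Glo luminescence reports CAR activation.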

[9] = 10-beta competent E. coli microbial cell viability qHTS against the NCATS CANVASS Library (AID 1347376); note: series mostly up to about 46 µM
In short: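 Read-out: BacTiter-Glo ATP luminescence, taken 20 min after reagent addition. Beforehand, 10-beta competent E. coli at 0.2 OD had been incubated overnight at 37C with compounds at 11 concentrations.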

[10] = Inflammasome Signaling qHTS Counterscreen: IL-1-beta AlphaLISA counterscreen against the NCATS CANVASS Library (AID 1347381);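 note: cell-free check with purified IL-1β in medium and no THP-1 cells; series mostly up to about 57 µM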
In short: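 Purified IL-1-beta (4 pg/well) + compound, 11-pt conc. series; acceptor beads 6 ug/mL + biotin-Ab 0.6 nM final, 1 h RT; SA-donor 24 ug/ml final, 30 min dark RT; read ex 680/em 615.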

[11] = qHTS assay for small molecule disruptors of mitochondrial membrane potential screened against the NCATS CANVASS Library (AID 1347389); note: nearly all actives have a fitted effect of over 60% in size; note: potency is the fitted concentration of half-maximal effect
In short: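 Mitochondrial membrane potential in HepG2: 1 h compound treatment (11-point concentration series), 30 min m-MPI dye at 37C, then dual fluorescence of J-aggregates (ex 540/em 590) and monomers (ex 490/em 535); lower red/green ratio indicates depolarization.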

[12] = G06 Cancer Cell Toxicity qHTS against the NCATS CANVASS Library (AID 1347368); note: nearly all actives have a fitted effect of over 60% in size; note: potency is the fitted concentration of half-maximal effect
In short: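 Viability measured by CellTiterGlo ATP luminescence after 72 hr at 37C, 5% CO2. Canine G06 glioma cells plated at 500/well. Compounds tested as 11-point qHTS titrations.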

[13] = MCF7 Cancer Cell Toxicity qHTS against the NCATS CANVASS Library (AID 1347369); note: potency is the fitted concentration of half-maximal effect
In short: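 Cytotoxicity was measured as CellTiterGlo luminescence (ATP) after 72 h at 37 °C. The cells were MCF7 at 500 per well, with an 11-point compound concentration series.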

[14] = qHTS for Activators of p53 Stress Response Pathway screened against the NCATS CANVASS Library (AID 1347388); note: potency is the fitted concentration of half-maximal effect
In short: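 p53RE-bla HCT-116 cells (4000/well) were plated 5 h at 37C, exposed to compounds for 16 h at 37C over an 11-point concentration series, then loaded with CCF4 for 2 h at room temperature; 460/530 nm emission ratio read.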

[15] = Secretion counterscreen for inhibitors of the SERCaMP assay screened against the NCATS CANVASS Library (AID 1347390);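 note: light from luciferase secreted into medium read as a measure of general secretion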; note: potency is the fitted concentration of half-maximal effect
In short: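 Counterscreen for secretory-pathway interference: after 4 h attachment, SH-SY5Y-GLuc cells were exposed 20 hours to compounds (final 0.001 - 77 uM), then coelenterazine added and GLuc luminescence recorded; Brefeldin A served as control.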

[16] = Viability qHTS for inhibitors of the SERCaMP assay screened against the NCATS CANVASS Library (AID 1347400); note: nearly all actives have a fitted effect of over 70% in size; note: potency is the fitted concentration of half-maximal effect
In short: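 CellTiter-Glo luminescence measured cytotoxicity after 48 h at 37C of compound treatment (11-point series). Cells were SH-SY5Y-GLuc SERCaMP MJH297 derivatives, seeded at 1000 per well 4 h beforehand.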

[17] = Redox Reaction Profiling qHTS: Assay Interference Panel against the NCATS CANVASS Library (AID 1347401); note: potency is the fitted concentration of half-maximal effect
In short: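 Quantitative HTS over an 11-point series was run in HEPES pH 7.3 with 50 mM NaCl, 200 uM DTT and 5 uM resazurin. Initial and 15-min resorufin fluorescence readings were taken.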

[18] = HEK-293 Cancer Cell Toxicity qHTS against the NCATS CANVASS Library (AID 1347355); note: nearly all actives have a fitted effect of over 65% in size; note: potency is the fitted concentration of half-maximal effect
In short: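 Toxicity was measured as CellTiter-Glo luminescence after 72 h exposure to an 11-point compound series. Compound was added to 1000 cells/well 4 h after seeding.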

[19] = KB-3-1 Cancer Cell Toxicity qHTS against the NCATS CANVASS Library (AID 1347366); note: nearly all actives have a fitted effect of over 75% in size; note: potency is the fitted concentration of half-maximal effect
In short: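 CellTiter-Glo luminescence measured viability after 72 h at 37C. KB-3-1 cells were seeded at 500 per well in DMEM/10% FBS.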

[20] = qHTS for H2AX Agonists against the NCATS CANVASS Library (AID 1347378); note: potency is the fitted concentration of half-maximal effect
In short: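 Phospho-H2AX (S139) in CHO-K1 lysates measured by HTRF, reported as 665/615 nm emission ratio after 24 hr antibody incubation at room temperature. Cells were first treated with a compound series for 3 hr at 37C (0.76% DMSO final).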

Measured: Potency

Sequence of Nuclear receptor subfamily 1 group I member 3 (Homo sapiens) (Q14994 whole entry, looked up): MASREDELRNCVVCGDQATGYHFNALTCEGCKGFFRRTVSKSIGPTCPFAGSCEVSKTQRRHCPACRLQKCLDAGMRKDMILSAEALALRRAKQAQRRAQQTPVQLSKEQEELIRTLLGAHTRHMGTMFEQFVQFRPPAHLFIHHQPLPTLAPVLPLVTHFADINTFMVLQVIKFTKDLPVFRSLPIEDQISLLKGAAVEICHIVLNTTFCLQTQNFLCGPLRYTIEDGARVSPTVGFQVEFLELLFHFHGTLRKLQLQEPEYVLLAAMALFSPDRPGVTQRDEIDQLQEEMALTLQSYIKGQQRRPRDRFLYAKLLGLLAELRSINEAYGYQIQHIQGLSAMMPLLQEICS

COC(=O)c1cc2cc3c(c(O)c2c(=O)o1)OC1(CC3)CC2=C(O1)C(=O)c1c(O)c(OC)cc(OC)c1C2=O (stereo unspecified)
active: [11] 3.31 µM
inactive: [1] | [2] | [3] | [4] | [5] | [6] | [7] | [8] | [9] | [10]

O=C(OC[C@H]1O[C@@H](OC(=O)c2cc(O)c(O)c(O)c2)[C@H](OC(=O)c2cc(O)c(O)c(O)c2)[C@@H](OC(=O)c2cc(O)c(O)c(O)c2)[C@@H]1OC(=O)c1cc(O)c(O)c(O)c1)c1cc(O)c(O)c(O)c1
active: [12] 23.5 µM | [14] 11.7 µM | [16] 34 µM | [17] 24.1 µM
not listed: [11] | [18] | [19] | [20]
inactive: all other assays above

O=C1CC(c2ccc(O)cc2)Oc2cc(O)cc(O)c21 (stereo unspecified)
not listed: [11]
inactive: all other assays above

CC[C@H](O)CCCCC[C@@H]1NC(=O)[C@H]2CCCCN2C(=O)[C@H]([C@H](C)CC)NC(=O)[C@H](Cc2cn(OC)c3ccccc23)NC1=O
not listed: [3] | [7] | [11] | [12] | [18] | [20]
inactive: all other assays above

C/C(=C\[C@H](C)C(=O)/C=C/CC1CC(=O)NC(=O)C1)[C@@H]1OC(=O)/C=C/CC/C=C/C[C@@H](O)[C@@H]1C
active: [18] 3.72 µM | [19] 11.8 µM | [12] 1.05 µM | [7] 3.31 µM | [15] 10.8 µM | [16] 17 µM
inactive: [1] | [2] | [3] | [4] | [5] | [8] | [9] | [10]

C/C(=C\[C@H](C)C(=O)CCCC1CC(=O)NC(=O)C1)[C@@H]1OC(=O)/C=C/CC/C=C/[C@H](O)[C@@H](O)[C@@H]1C
active: [18] 0.662 µM | [19] 6.62 µM | [12] 0.372 µM | [7] 2.63 µM | [15] 2.72 µM | [16] 3.81 µM | [17] 24.1 µM
not listed: [13] | [20]
inactive: all other assays above

Oc1ccc(C2Oc3cc(O)c4c(c3[C@@H]2c2cc(O)cc(O)c2)[C@H]2C(c3ccc(O)cc3)c3c(O)cc5c(c3[C@H]2C4c2ccc(O)cc2)[C@H](c2cc(O)cc(O)c2)C(c2ccc(O)cc2)O5)cc1 (stereo partly specified)
active: [19] 13.2 µM
not listed: [11] | [12] | [14] | [17]
inactive: all other assays above

C/C1=C/[C@@H](C)[C@H](O)[C@@H](O)/C=C/CC/C=C/C(=O)O[C@@H]1[C@H](C)C(=O)/C=C/CC1CC(=O)NC(=O)C1
active: [16] 3.03 µM
not listed: [7] | [12] | [15] | [17] | [18]
inactive: all other assays above

C/C=C1/CN2C3CC1C1C=CC(=O)N4c5ccccc5[C@@]3(C[C@@H]2C2=C[C@H]3C5CC6N(CC[C@@]67c6ccccc6N(C2=O)[C@@H]37)C/C5=C/C)[C@H]14 (stereo partly specified)
inactive: [6] | [8] | [9] | [10] | [17]
active: [18] 9.35 µM | [2] 26.4 µM | [19] 10.5 µM | [12] 7.43 µM | [13] 16.5 µM | [7] 5.24 µM | [20] 21.7 µM | [15] 34.3 µM | [16] 19.1 µM

C/C=C/C(=O)C1(O)CC2CC(C(=O)O)CC(C)C2C1C1=C2C(=O)NC(=O)C2=C(CCCCC)C(C)O1 (stereo unspecified)
active: [12] 11.8 µM | [7] 16.6 µM | [14] 7.41 µM
not listed: [11] | [15] | [16] | [17] | [18] | [19]
inactive: all other assays above

CO[C@H]1/C=C/CCCCC(=O)O[C@@H](/C(C)=C/[C@H](C)C(=O)C[C@H](O)CC2CC(=O)NC(=O)C2)[C@@H](C)C1
active: [18] 14.8 µM | [12] 5.26 µM | [7] 20.9 µM | [15] 17.2 µM
not listed: [16] | [17] | [19]
inactive: all other assays above

CC(=O)c1c(C)cc2c(c1O)C(=O)c1c(O)cc(O)cc1C2=O
inactive: all assays above

COC1C(C)OC(OCC23C[C@@H]4[C@H](C)CC[C@H]4C4(C=O)CC2C=C(C(C)C)C34C(=O)O)[C@@H](O)[C@H]1O (stereo partly specified)
inactive: all assays above

C=C[C@](Cl)(CBr)CCC=C(C)C
not listed: [9] | [12]
inactive: all other assays above
